These are literature values, as cited in PubChem BioAssay AID977608.

The data set in a line: literature IC50 values for PDB complexes, PDB-derived complexes (AID 977608). As to conditions: PDB protein-ligand complexes.

Screen size: about 4,300 compounds; about 4,300 (100%) were called active. No cut-off is given here; in the data, nearly all actives have IC50 up to about 1400 µM. The set was probably picked from earlier hits. This is one part of the list. Where a SMILES comes first, the peptide text is derived from it.

For the compound `CC(C)C[C@H](NC(=O)[C@H](CC(C)C)NC(=O)[C@H](CC(C)C)NC(=O)[C@H](CCCCN)NC(=O)[C@H](CCCCN)NC(=O)[C@H](CC(C)C)NC(=O)[C@H](CC(C)C)NC(=O)[C@H](CO)NC(=O)[C@@H]1CCCN1)C(=O)N[C@@H](C)C(=O)N1CCC[C@H]1C(=O)N[C@@H](C)C=O` (H-PSLLKKLLLAPA-aldehyde), the IC50 (protein: PPARgama, PDB entry 3cs8) is 1.7 µM (active). As for `CC(C)C[C@H](NC(=O)[C@@H](O)CC(=O)O)C(=O)NCCCCNC(N)N`, where the note is “protein: Streptopain, PDB entry 4d8e”, the IC50 is 0.098 µM (active). On to `CCC(CC)[C@H](NC(C)=O)[C@@H]1[C@H](O)[C@@H](C(=O)O)C[C@H]1NC(N)N`, for which the IC50 reads like this: (protein: Neuraminidase, PDB entry 4mwv) 0.0004 µM (active); (protein: Neuraminidase, PDB entry 4mx0) 0.185 µM (active). As to `CC(C)Oc1ccc(-c2ccnc(NC([P+](O)(O)O)[P+](O)(O)O)c2)cc1`, for the setting “protein: human farnesyl pyrophosphate synthase (FPPS), PDB entry 4h5c”, the IC50 is 0.028 µM (active).

As to `C[C@H](CC(=O)O)C1NN(C)C2N=C(N)NC(=O)C2C1O` (stereo partly drawn), the IC50 (protein: Dihydropteroate Synthase, PDB entry 4d9p) was 145 µM (active). Turning to `COc1ccc(C(=O)CCC(=O)O)c(O)c1`, the IC50 (protein: Orotidine 5'-phosphate decarboxylase, PDB entry 3vi2) was 170 µM (active). Turning to `CN1CCN(c2ccc(-c3ccncc3-c3cc(F)c(O)c(F)c3)cc2)CC1`, where the note is “protein: Ribosomal protein S6 kinase alpha-3 RSK2, PDB entry 4nus”, the IC50 was 0.005 µM (active). On to `CCCn1cnc2c1c(=O)n(CCCCC(C)=O)c(=O)n2C`, for which, under “protein: Chitinase A(W275G mutant), PDB entry 3as2”, the IC50 is 360 µM (active). Turning to `CC[C@H](C)[C@H](NC(C)=O)C(=O)N[C@@H](Cc1ccc(O)cc1)C(=O)N[C@@H](Cc1ccc(O)cc1)[P+](O)(O)O`, the IC50 (protein: Human testis angiotensin converting enzyme, PDB entry 4bzr) was 0.025 µM (active).

Turning to `O=C(NCc1cccc(O)c1)Nc1nc(-c2ccncc2)cs1`, under “protein: Rho-associated protein kinase 1, PDB entry 3twj”, the IC50 is 0.0145 µM (active). With `C[C@@H]1COC[C@@H](C)[N+]1=C1CC(=O)N2CC[C@@H](C(F)(F)F)[N+](Cc3ccc(Cl)s3)=C2N1`, the IC50 (protein: PHOSPHATIDYLINOSITOL 3-KINASE CATALYTIC SUBUNIT TYPE 3 Vsp34, PDB entry 4uwk) was 0.001 µM (active). In the case of `CC(C)OCC[N+]1=C2NC(=[N+]3CCOCC3)CC(=O)N2CC[C@H]1C(F)(F)F`, the IC50 (protein: PHOSPHATIDYLINOSITOL 3-KINASE CATALYTIC SUBUNIT TYPE 3 Vsp34, PDB entry 4uwg) is 0.007 µM (active).

`O/N=C/c1ccc(O)cc1`: the IC50 (protein: Macrophage Migration Inhibitory Factor (MIF), PDB entry 2ooz) is 7 µM (active). On to `CC(C)[C@H]1[C@H](C(=O)N2CCC[C@H]2C(=O)N(C)C)SC2=N[C@@](C)(c3ccc(Cl)cc3)[C@@H](c3ccc(Cl)cc3)N21`, for which the IC50 (protein: E3 ubiquitin-protein ligase Mdm2, PDB entry 3vzv) was 0.0092 µM (active). Turning to `CC(C)C[C@H](N[P+](O)(O)O[C@@H]1O[C@@H](C)[C@H](O)[C@@H](O)[C@H]1O)C(=O)N[C@@H](Cc1c[nH]c2ccccc12)C(=O)O`, the IC50 (protein: human neutral endopeptidase (Neprilysin), PDB entry 1dmt) is 0.002 µM (active). As for `O=C1N=C(c2ccccc2)C=CC1O` (stereo not drawn), the IC50 (protein: Polymerase PA, PDB entry 4m5o) was 0.38 µM (active). For the compound `Nc1csc2nccnc12`, the IC50 (protein: Dengue virus 3 non-structural protein 5, PDB entry 4ctk) was 10000 µM (active). As for `O[C@@H]1[C@@H](CO[P+](O)(O)O)O[C@](O)(CO[P+](O)(O)O)[C@H]1O`, the IC50 (PDB entry 4fxf) is 6.5 µM (active). As for `CCN1CCN(C(=O)N[C@@H](C(=O)N[C@H](C(=O)O)[C@H]2N[C@@H](C(=O)O)C(C)(C)S2)c2ccccc2)C(=O)C1=O`, the IC50 was 126 µM (active) (protein: Penicillin-binding protein 3, PDB entry 4kqq) and 126 µM (active) (protein: Penicillin-binding protein 3, PDB entry 4kqr). For `CCN1CCN(C(=O)N[C@@H](C(=O)N[C@H](C=O)[C@@H]2N[C@@H](C(=O)O)C(C)(C)S2)c2ccccc2)C(=O)C1=O`, the IC50 (protein: Penicillin-binding protein 3, PDB entry 4kqo) was 0.166 µM (active).

As to `CC(=O)Nc1cc(Oc2ccc3c(ccn3C(=O)Nc3ccc(CN4CCN(C)CC4)c(C(F)(F)F)c3)c2)ncn1`, the IC50 (protein: Tyrosine-protein kinase JAK2, PDB entry 3ugc) was 0.947 µM (active).

As to `N#C[C@@H](Cc1cccc(C(=O)c2c[nH]c3ncccc23)c1)C(N)=O`, the IC50 (protein: Ribosomal protein S6 kinase alpha-3, PDB entry 4jg7) was 0.12 µM (active). For the compound `O=C(N[C@H]1CCCCCCC[C@@H]2C[C@@]2(C(=O)NS(=O)(=O)C2CC2)NC(=O)[C@@H]2C[C@@H](OC(=O)N3CCc4ccccc4C3)CN2C1=O)OC1CCCC1`, the IC50 (protein: Serine protease NS3, PDB entry 4ktc) was 0.001 µM (active).

On to `CCCCC[C@H](CC(=O)NO)C(=O)N[C@H](C(=O)N1CCC[C@H]1C(=O)O)C(C)C`, for which, where the note is “protein: Peptide Deformylase from Staphylococcus aureus, PDB entry 1q1y”, the IC50 was 0.02 µM (active). Turning to H-GSDARFLRGYHLYA-OH, the IC50 (protein: HLA class II histocompatibility antigen, DR alpha chain, PDB entry 4ov5) was 0.0369 µM (active).

Turning to H-FLNKDLEVDGHFVTM-OH, for the setting “protein: HLA class I histocompatibility antigen, A-2 alpha chain HLA-A*0201, PDB entry 4u6y”, the IC50 was 0.083 µM (active).
